# Data taken from US20220289795, “EFFICIENT METHOD FOR PREPARING PPR PROTEIN AND USE OF THE SAME” (EditForce, Inc., published 2022).
# Target: T1, v3.1_PPR14 (Artificial Sequence)
# T1 chain: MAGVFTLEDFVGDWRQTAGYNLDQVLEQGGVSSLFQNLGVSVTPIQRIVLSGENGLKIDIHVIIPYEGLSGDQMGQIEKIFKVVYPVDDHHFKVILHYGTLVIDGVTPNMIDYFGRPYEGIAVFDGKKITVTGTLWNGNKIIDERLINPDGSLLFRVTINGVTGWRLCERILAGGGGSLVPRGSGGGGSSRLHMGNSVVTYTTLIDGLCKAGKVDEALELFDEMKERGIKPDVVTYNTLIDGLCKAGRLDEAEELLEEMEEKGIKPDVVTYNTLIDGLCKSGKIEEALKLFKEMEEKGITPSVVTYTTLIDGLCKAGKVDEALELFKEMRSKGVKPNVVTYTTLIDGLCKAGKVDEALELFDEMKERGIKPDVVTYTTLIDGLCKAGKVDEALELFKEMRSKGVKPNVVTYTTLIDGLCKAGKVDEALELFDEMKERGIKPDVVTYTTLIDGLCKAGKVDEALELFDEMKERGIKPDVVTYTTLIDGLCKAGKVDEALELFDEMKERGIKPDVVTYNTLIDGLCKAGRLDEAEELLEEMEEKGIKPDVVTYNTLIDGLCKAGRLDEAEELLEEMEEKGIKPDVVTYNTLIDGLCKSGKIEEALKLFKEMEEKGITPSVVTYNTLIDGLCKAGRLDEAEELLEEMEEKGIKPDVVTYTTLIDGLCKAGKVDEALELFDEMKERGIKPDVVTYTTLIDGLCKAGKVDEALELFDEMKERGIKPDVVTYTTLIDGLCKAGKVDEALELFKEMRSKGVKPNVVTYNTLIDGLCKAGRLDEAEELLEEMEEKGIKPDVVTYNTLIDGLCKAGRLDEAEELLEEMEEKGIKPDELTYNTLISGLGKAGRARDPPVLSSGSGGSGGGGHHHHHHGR
# Assay: RPB-ELISA
# Conditions: tags: N-terminal luciferase, C-terminal 6xHis; label: 5'-biotin; ssRNA
# Method: RNA probes consisting of a designed 30-base sequence containing 18 bases of the target sequence and modified by biotinylation at the 5′ end (RNA_1, RNA_2, RNA_3, RNA_4, and RNA_5, SEQ ID NOS: 61 to 65) were synthesized (Grainer). To a streptavidin-coated plate (Thermo fisher), the 5′-end biotinylated RNA probes were added, reaction was allowed at room temperature for 30 minutes, and the plate was washed with a lysis buffer (20 mM Tris-HCl, pH 7.6, 150 mM NaCl, 5 mM MgCl₂, 0.5% NP-40, 1 mM DTT, 0.1% BSA). For background measurement, wells to which RNA was not added, but 100 μL of the lysis buffer, 1 μL of 100 mM DTT, and 1 μL of 40 unit/4 RNase inhibitor (Takara, 2313A) were added were also prepared. Then, 200 μL of a blocking buffer (20 mM Tris-HCl, pH 7.6, 150 mM NaCl, 5 mM MgCl₂, 0.5% NP-40, 1 mM DTT, 1% BSA) was added, and the plate surface was blocked at room temperature for 30 minutes. Then, 100 μL of E. coli lysate containing luciferase-fused PPR protein having a luminescence level of 1.5×10⁸ LU/μL was added to each well, and the binding reaction was allowed at room temperature for 30 minutes. The well was washed 5 times with 200 μL of a washing buffer (20 mM Tris-HCl, pH 7.6, 150 mM NaCl, 5 mM MgCl₂, 0.5% NP-40, 1 mM DTT). […] The background (luminescence signal value obtained with adding the PPR protein and without adding RNA) was subtracted from the luminescences of the samples to which a solution containing each RNA and PPR protein was added, and the obtained values were used as the binding powers between the PPR protein and RNA.
# By using the V3.1 motif, PPR proteins for the same 23 kinds of target sequences were similarly prepared (SEQ ID NOS: 411 to 433 for the nucleotide sequences, and SEQ ID NOS: 434 to 456 for the amino acid sequences), and bindings of all the combinations were analyzed by using RPB-ELISA. The experimental method was the same as that used in Example 3.
row,Sequence,binding signal [log2 luminescence]
1,GGUUAGAGAUACAGUGUG,22.5
2,GUGGGGGUGGUAGGAAAU,20.1
